FEN1 inh – qHTS Assay for the Inhibitors of Human Flap endonuclease 1 (FEN1). Potency, µM (highest dose often 114 µM), for the others: at the top dose activity change, negative = inhibition, hits mostly inhibitors. P39748. AID 588795, 2011. 0.35% of 390,000 active. Recombinant FEN1 flap cleavage, fluorescence, 15 min; also: % is scaled to controls: 0 for no effect and ±100 for the full control effect; nearly all actives have a fitted effect of over 65% in size
Target sequence (P39748 whole entry, looked up): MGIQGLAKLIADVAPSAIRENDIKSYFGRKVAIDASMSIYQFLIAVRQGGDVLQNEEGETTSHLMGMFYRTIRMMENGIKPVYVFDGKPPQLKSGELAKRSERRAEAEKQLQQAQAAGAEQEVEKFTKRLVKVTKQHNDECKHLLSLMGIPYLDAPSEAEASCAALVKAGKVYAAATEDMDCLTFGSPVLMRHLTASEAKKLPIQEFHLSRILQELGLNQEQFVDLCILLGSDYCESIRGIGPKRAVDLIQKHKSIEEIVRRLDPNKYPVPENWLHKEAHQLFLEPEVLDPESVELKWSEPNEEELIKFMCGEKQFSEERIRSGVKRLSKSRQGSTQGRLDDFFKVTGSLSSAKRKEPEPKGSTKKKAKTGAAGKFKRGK
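Compounds are tested as a concentration series against 10 nM FEN1; after a 15 min room-temperature preincubation, 50 nM substrate starts cleavage, with plate reads at 0 and 15 min. Normalized responses are fitted by a Hill equation.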
Pol eta inh – qHTS for Inhibitors of Polymerase Eta; DNA polymerase eta (Homo sapiens), Q9Y253; recombinant Pol eta, fluorescent DNA replication assay; Potency, µM (highest dose often 114 µM), for the others: top-dose activity change, negative = inhibition, actives largely listed as inhibitors; 1.2% of 390,000 active; AID 588591, 2011; also: % is scaled to controls: 0 for no effect and ±100 for the full control effect
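Pol eta at 10 nM preincubated with compounds 15 min at room temperature; reaction started with fluorescent substrate (50 nM final) and read kinetically at 0 and 10 min.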
Pol kappa inh – qHTS for Inhibitors of Polymerase Kappa. DNA polymerase kappa (Homo sapiens), Q9UBT6. purified Pol kappa, fluorescent DNA synthesis assay, 10 min. Potency, µM (highest dose often 107 µM), for inactives: at the top dose activity, negative = inhibition, most hits filed as inhibitors. 0.53% of 400,000 active; also: % is scaled to controls: 0 for no effect and ±100 for the full control effect
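Pol kappa 10 nM + cpd, 15 min RT; start w/ substrate 50 nM final; fluorescence kinetic read, 0 and 10 min. Neg ctrl: buffer, no enzyme.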
Pol beta inh – qHTS Assay for Inhibitors of DNA Polymerase Beta; AID 485314, 2010; Potency, µM (highest dose often 114 µM), for inactives: at the highest dose activity change, negative = inhibition, usual class: inhibitors; Pol beta primer extension/strand displacement, fluorescence kinetic; 1.3% of 340,000 active; also: % is scaled to controls: 0 for no effect and ±100 for the full control effect
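Kinetic readout of DNA synthesis with strand displacement by Pol beta. Compound and 10 nM enzyme sit 15 min at room temperature; 50 nM substrate starts the reaction, read immediately and at 10 min.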
POLI inh – qHTS for Inhibitors of Polymerase Iota; Pol iota fluorescent replication assay, 10 min; Potency, µM (top dose mostly 115 µM), inactives show top-dose activity, negative = inhibition, usual class: inhibitors; 1% of 390,000 active; AID 588590, 2011
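Pol iota at 10 nM preincubated 15 min with compounds at room temperature; reaction started with fluorescent substrate, 50 nM final. Fluorescence read kinetically at 0 and 10 min; buffer-only wells as negative control.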
WRN helicase inh – qHTS for Inhibitors of WRN Helicase. Bifunctional 3'-5' exonuclease/ATP-dependent helicase WRN (Homo sapiens), Q14191. WRN helicase unwinding, fluorescent forked duplex, kinetic. Potency, µM (highest dose often 114 µM), inactives show at the highest dose activity change, negative = inhibition, usual class: inhibitors. 0.46% of 360,000 active; also: % is scaled to controls: 0 for no effect and ±100 for the full control effect; nearly all actives have a fitted effect of over 55% in size
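Primary qHTS, 1536-well format. 20 nM WRN + compound, 15 min RT; start with 100 nM forked fluorophore/quencher duplex, 2 mM ATP (final); kinetic read ex 525/em 598 nm.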
* marks the source's active call; other numbers are inactive results; [ ] = remark or other dose. Compounds with a hit are over-represented: about 2.4% of the library has one in this group of screens. Calls follow the shape of the dose curve; as a rule, active = well fitted curve in the direction sought with a large enough effect; inconclusive = small, poorly fitted or top-dose-only effect, or another doubt; inactive = no such curve, though single readings can be large; an effect the other way counts as inactive or inconclusive. Potency is read from the fitted curve at half-maximal effect.

`Cc1ccc2c(c1)c1nnc(SCC(=O)Nc3cccc(Cl)c3C)nc1n2CC(=O)O` gave FEN1 inh -13%, Pol eta inh 79µM*, Pol kappa inh -16%, Pol beta inh 22µM*, POLI inh -1% and WRN helicase inh inconclusive.
Screening Cc1ccc(C)c(NC(=O)CSc2nc(-c3ccccc3)c(C#N)c(=O)[nH]2)c1 returned FEN1 inh 9%, Pol eta inh -2%, Pol kappa inh -7%, Pol beta inh 56µM* and POLI inh inconclusive.
`CCOC(=O)CNS(=O)(=O)c1cc(-c2nn(C)c(=O)c3ccccc23)ccc1C` gave FEN1 inh 0%, Pol eta inh inconclusive, Pol kappa inh inconclusive, Pol beta inh 35µM*, POLI inh 25µM* and WRN helicase inh -29%.
Screening CCCCOC(=O)C1=C(C)NC(=O)NC1c1ccc([N+](=O)[O-])s1 (stereo unspecified) returned FEN1 inh -14%, Pol eta inh -27%, Pol kappa inh inconclusive, Pol beta inh 0%, POLI inh 89µM* and WRN helicase inh -17%.
CC1CCN(S(=O)(=O)c2ccc3c(c2)N(CC(=O)O)C(=O)CO3)CC1 was read as FEN1 inh -1%, Pol eta inh -10%, Pol kappa inh -8%[60.1 µM], Pol beta inh 0% and POLI inh -14%.
`COc1ccc(CNc2ncnc3ccc(-c4ccc(N(C)C)cc4)cc23)c(OC)c1` gave Pol kappa inh -6%[60.1 µM].
Screening CC(=O)c1ccc(NC(=O)Cn2c(=O)nc(-c3ccccc3)c3ccccc32)cc1 returned FEN1 inh 11%, Pol eta inh -10%, Pol kappa inh -9%[60.1 µM], Pol beta inh -18% and POLI inh 71µM*.
COc1ccc(-c2ccc(OC)c(C3C4C=CCCC4(C)C(=O)N3Cc3ccccc3)c2)cc1OC (stereo unspecified) was read as FEN1 inh -26%, Pol kappa inh -5% and POLI inh -3%.
For COc1cc2c(NC3CCN(C)CC3)nc(N3CCCN(C)CC3)nc2cc1OCCOCCN(C)C the results were FEN1 inh 28µM*, Pol kappa inh -16% and POLI inh inconclusive.
`COc1cc2c(cc1OC)C(COc1ccc3c(C)cc(=O)oc3c1)N(C(=O)c1cccc(C)c1)CC2` (stereo unspecified) gave FEN1 inh -13%, Pol eta inh -8%, Pol kappa inh -3%, Pol beta inh 26% and POLI inh -6%.
`C1CCC(NC(=NC2C3CC4CC(C3)CC2C4)N2CCOCC2)CC1` (stereo unspecified) gave Pol kappa inh 10%[19.4 µM].
For Cc1ccc(-c2nnn3c2nc(NCCc2ccc(Cl)cc2)c2ccccc23)cc1 the results were FEN1 inh -5%, Pol eta inh -14%, Pol kappa inh -6%, Pol beta inh 4% and POLI inh 39%.
For CCCCS(=O)(=O)/C=C\C=C/S(=O)(=O)CCCC the results were FEN1 inh -5%, Pol eta inh inconclusive, Pol kappa inh -12%, Pol beta inh inconclusive, POLI inh inconclusive and WRN helicase inh 45µM*.
Cc1cc(NC(=O)/C=C/c2ccco2)ccc1NC(=O)c1ccccc1 was read as FEN1 inh 1%, Pol eta inh -11%, Pol kappa inh 5%, Pol beta inh -2%, POLI inh 4% and WRN helicase inh -15%.
`Cc1c(C(=O)Nc2ccc(F)cc2)cn2c(nc3ccccc32)c1C#N` gave FEN1 inh 9%, Pol eta inh -15%, Pol kappa inh -13%, Pol beta inh -15%, POLI inh 2% and WRN helicase inh -1%.
Cc1cccc(C(=O)Nc2nnc(S(=O)(=O)N(C)Cc3ccc(Cl)cc3)s2)c1 was read as FEN1 inh -13%, Pol eta inh -11%, Pol kappa inh -1%, Pol beta inh 24% and POLI inh 89µM*.
For CSc1nc(C)c2c(n1)N(c1ccc(O)cc1)CC2 the results were FEN1 inh 2%, Pol eta inh 35µM*, Pol kappa inh -33%, Pol beta inh inconclusive, POLI inh inconclusive and WRN helicase inh -19%.
For CCCC(CCC)C(=O)NC1CC(=O)N(c2ccc3c(c2)OCCO3)C1 (stereo unspecified) the results were FEN1 inh -8%, Pol eta inh -1%, Pol kappa inh -6%[60.1 µM], Pol beta inh 32% and POLI inh 21%.
COc1ccc2nc(/C(C#N)=C\c3ccc(C(=O)O)cc3)[nH]c2c1 was read as FEN1 inh -19%, Pol eta inh 22µM*, Pol kappa inh -19%, Pol beta inh -2%, POLI inh 57% and WRN helicase inh inconclusive.
Cc1cn2c(=O)cc(COC(=O)c3ccccc3F)nc2s1 was read as FEN1 inh 6%, Pol eta inh -8%, Pol kappa inh 0%, Pol beta inh 11% and POLI inh 16%.
Cc1ccc(OCC(=O)Nc2ccc(NC(=O)c3ccco3)cc2)c(C)c1 was read as FEN1 inh -2%, Pol eta inh inconclusive, Pol kappa inh -6%, Pol beta inh 28µM*, POLI inh inconclusive and WRN helicase inh -5%.
CC(C)c1ccc(NC(=O)C2(C)Cc3ccccc3C(=O)O2)cc1 (stereo unspecified) was read as FEN1 inh -11%, Pol eta inh -25%, Pol kappa inh -8%, Pol beta inh 1% and POLI inh 45%.
`Cc1cc2nc(-c3ccc(SCc4ccccn4)nc3)[nH]c2cc1C` gave FEN1 inh -19%, Pol eta inh -26%, Pol kappa inh -6%, Pol beta inh inconclusive, POLI inh 45µM* and WRN helicase inh inconclusive.
`COCCCNC(=O)CSc1nc2cc3c(cc2c(=O)n1CCCC(=O)NCc1ccc2c(c1)OCO2)OCO3` gave FEN1 inh 18%, Pol eta inh 13%, Pol kappa inh -6%[60.1 µM], Pol beta inh 2% and POLI inh 1%.
O=C(Nc1ccccc1C(=O)O)/C(=C/c1ccc([N+](=O)[O-])cc1)NC(=O)c1ccc(Br)o1 was read as FEN1 inh 0%, Pol eta inh 40µM*, Pol kappa inh -29%, Pol beta inh 28µM*, POLI inh -18% and WRN helicase inh -8%[11.6 µM].
O=C(O)/C(=C\c1ccco1)NC(=O)c1cccc2ccccc12 was read as FEN1 inh -24%, Pol eta inh 50µM*, Pol kappa inh 50µM*, Pol beta inh -1%, POLI inh inconclusive and WRN helicase inh -16%.
